Results filed as inconclusive are left out. Where a structure was tested more than once in an assay, its records may differ in their call. Calls of active or inactive are those of the source. The calls were made as follows, unless noted: active = hit-call score of the fitted dose curve at least 0.9, where 1 is the maximum; inactive = score below 0.9.

One assay in a line: ACEA_ER_80hr: ACEA Biosciences xCELLigence Real-Time Cell Analysis on Estrogen Receptor Agonism for Proliferation (AID 2282667; active = hit-call score of the fitted dose curve at least 0.9, where 1 is the maximum). The following applies: T47D proliferation, impedance (xCELLigence), 80 h. The method, boiled down: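 Real-time impedance growth kinetics of human T-47D breast cells read 80 h after dosing, gain-of-signal fitted relative to DMSO. Compounds: 1:4 serial series, top final concentration 100 uM, n = 2.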
Turning to `CCO[Si](CCC(F)(F)C(F)(F)C(F)(F)C(F)(F)C(F)(F)C(F)(F)F)(OCC)OCC`, the molecule was called inactive.

In the case of `FC(F)(F)C(F)(F)C(F)(F)C(F)(F)CCI`, the outcome was inactive.

On to `Cc1ccc(S(=O)(=O)NCl)cc1`, for which the call was inactive.

As for `O=C(O)C(F)(F)C(F)(F)C(F)(F)C(F)(F)C(F)(F)C(F)(F)C(F)(F)C(F)(F)C(F)(F)C(F)F`, the AC50 (as a rule, the concentration at which the activity in the assay is half-maximal) is 18.8 µM (active).

As for `C1COCCN1`, the call was inactive.

`OCC(F)(F)C(F)(F)C(F)(F)C(F)F`: the result was inactive.

With `COC(OC(C)=O)c1ccccc1` (centres undefined), the molecule was called inactive.

`NC(=O)C(F)(F)C(F)(F)C(F)(F)C(F)(F)F`: the result was inactive.

Take `O=C(O)C(F)(F)C(F)(F)OC(F)(F)F`: the result was inactive.

For `O=C(Cl)C(F)(F)C(F)(F)C(F)(F)C(F)(F)C(F)(F)C(F)(F)C(F)(F)C(F)(F)F`, the molecule was called inactive.

Take `O=S(=O)(OCCOC(F)(F)F)C(F)(F)F`: the outcome was inactive.

For the molecule `FC(F)(F)C(F)(F)C(F)(F)CI`, the molecule was called inactive.

For the molecule `CC/C=C\CCOC(C)=O`, the result was inactive.

With `CS(C)(=O)=O`, the result was inactive.

With `OCC(F)(F)C(F)(F)C(F)(F)F`, the outcome was inactive.

As for `c1ccc(B(c2ccccc2)c2ccccc2)cc1`, the concentration at half-maximal activity (AC50) was 7.09 µM (active).

Take `CCN(CC)c1ccc2c(C)cc(=O)oc2c1`: the outcome was inactive.

Take `CC(Cc1ccc(O)c(O)c1)C(C)Cc1ccc(O)c(O)c1` (centres undefined): the molecule was classed as inactive.

Regarding `CCCCCCCCCCCCCCCC[N+](C)(C)Cc1ccccc1`, the molecule was called inactive.

`FC(F)(F)C(F)(F)C(F)(F)C(F)(F)C(F)(F)C(F)(F)C(F)(F)Br`: the molecule was classed as inactive.

Take `CC(C)=CCCC(C)CCOC(=O)C(C)C` (centres undefined): the outcome was inactive.

On to `C(=C(c1ccccc1)c1ccccc1)c1ccccc1`, for which the concentration at half-maximal activity (AC50) was 0.647 µM (active).

Turning to `COC(=O)CCC(F)(F)C(F)(F)C(F)(F)C(F)(F)F`, the result was inactive.

With `C#C[C@]1(O)CC[C@H]2[C@@H]3CCc4cc(OC)ccc4[C@H]3CC[C@@]21C`, the concentration at half-maximal activity (AC50) was 0.0054 µM (active).

Take `O=S(=O)(OCC(F)F)C(F)(F)F`: the outcome was inactive.

In the case of `CC(CCl)OP(=O)(OC(C)CCl)OC(C)CCl` (centres undefined), the result was inactive.

For the molecule `FC(F)(F)C(F)(F)C(F)(F)C(F)(F)C(F)(F)C(F)(F)C(F)(F)I`, the result was inactive.

Regarding `C=CC(F)(F)C(F)(F)C(F)(F)C(F)(F)C(F)(F)C(F)(F)C(F)(F)C(F)(F)C=C`, the molecule was called inactive.

On to `CCCCCC=O`, for which the molecule was classed as inactive.

A short description of a further assay: ATG_CRE_CIS: Attagene CIS-FACTORIAL HepG2 Assay for human cAMP Responsive Element (CRE) binding protein 3 (AID 2282926). The following applies: HepG2 CRE cis-reporter, Attagene multiplexed mRNA; actives raise or lower the signal. The gist of the method: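 Multiplexed transcription-unit reporters transfected into HepG2; 24 h dosing; RT-PCR/capillary electrophoresis fluorescence read-out; bidirectional fit vs DMSO.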
With `CCO[Si](CCC(F)(F)C(F)(F)C(F)(F)C(F)(F)C(F)(F)C(F)(F)F)(OCC)OCC`, the molecule was called inactive.

Consider `FC(F)(F)C(F)(F)C(F)(F)C(F)(F)CCI`, for which the result was inactive.

On to `O=C(O)C(F)(F)C(F)(F)C(F)(F)C(F)(F)C(F)(F)C(F)(F)C(F)(F)C(F)(F)Cl`, for which the AC50 was 50 µM (active) and the molecule was called inactive.

`Cc1ccc(S(=O)(=O)NCl)cc1`: the outcome was inactive.

Consider `O=C(O)C(F)(F)C(F)(F)C(F)(F)C(F)(F)C(F)(F)C(F)(F)C(F)(F)C(F)(F)C(F)(F)C(F)F`, for which the result was inactive.

Turning to `C1COCCN1`, the call was inactive.

As for `CC/C=C\CCOC(=O)c1ccccc1`, the molecule was called inactive.

In the case of `OCC(F)(F)C(F)(F)C(F)(F)C(F)F`, the molecule was classed as inactive.

On to `FC(F)(F)C(F)(F)C(F)(F)C(F)(F)C(F)(F)C(F)(F)CC1CO1` (centres undefined), for which the outcome was inactive.

Consider `COC(OC(C)=O)c1ccccc1` (centres undefined), for which the molecule was classed as inactive.

For `NC(=O)C(F)(F)C(F)(F)C(F)(F)C(F)(F)F`, the molecule was called inactive.

With `O=C(O)C(F)(F)C(F)(F)OC(F)(F)F`, the molecule was called inactive.

In the case of `O=C(Cl)C(F)(F)C(F)(F)C(F)(F)C(F)(F)C(F)(F)C(F)(F)C(F)(F)C(F)(F)F`, the molecule was called inactive.

`O=S(=O)(OCCOC(F)(F)F)C(F)(F)F`: the outcome was inactive.

With `FC(F)(F)C(F)(F)C(F)(F)CI`, the molecule was classed as inactive.

On to `CC/C=C\CCOC(C)=O`, for which the molecule was classed as inactive.

Consider `CS(C)(=O)=O`, for which the molecule was called inactive.

With `OCC(F)(F)C(F)(F)C(F)(F)F`, the molecule was classed as inactive.

On to `c1ccc(B(c2ccccc2)c2ccccc2)cc1`, for which the result was inactive.

`FC(F)(F)C(F)(F)C(F)(F)C(F)(F)C(F)(F)C(F)(F)C(F)(F)C(F)(F)F`: the outcome was inactive.

On to `CCN(CC)c1ccc2c(C)cc(=O)oc2c1`, for which the AC50 was 30.7 µM (active).

Consider `C=CC(F)(F)C(F)(F)C(F)(F)C(F)(F)C(F)(F)C(F)(F)C(F)(F)C(F)(F)F`, for which the outcome was inactive.

`CC(Cc1ccc(O)c(O)c1)C(C)Cc1ccc(O)c(O)c1` (centres undefined): the AC50 was 22.9 µM (active).

Turning to `CCCCCCCCCCCCCCCC[N+](C)(C)Cc1ccccc1`, the result was inactive.

As for `FC(F)(F)C(F)(F)C(F)(F)C(F)(F)C(F)(F)C(F)(F)C(F)(F)Br`, the outcome was inactive.

Consider `CC(C)=CCCC(C)CCOC(=O)C(C)C` (centres undefined), for which the result was inactive.

Consider `C(=C(c1ccccc1)c1ccccc1)c1ccccc1`, for which the molecule was called inactive.

For the molecule `COC(=O)CCC(F)(F)C(F)(F)C(F)(F)C(F)(F)F`, the molecule was classed as inactive.

As to `C#C[C@]1(O)CC[C@H]2[C@@H]3CCc4cc(OC)ccc4[C@H]3CC[C@@]21C`, the outcome was inactive.

Consider `O=S(=O)(OCC(F)F)C(F)(F)F`, for which the result was inactive.

For the molecule `CC(CCl)OP(=O)(OC(C)CCl)OC(C)CCl` (centres undefined), the molecule was classed as inactive.

As for `FC(F)(F)C(F)(F)C(F)(F)C(F)(F)C(F)(F)C(F)(F)C(F)(F)I`, the outcome was inactive.

Regarding `C=CC(F)(F)C(F)(F)C(F)(F)C(F)(F)C(F)(F)C(F)(F)C(F)(F)C(F)(F)C=C`, the call was inactive.

As to `CCCCCC=O`, the outcome was inactive.

Values taken from PubChem BioAssay (EPA / NIEHS).
